Hits are enriched below; roughly 4.6% of the tested compounds scored in any of these assays.
VACV Venus inh: vaccinia inhibition (Venus reporter). hit rate 0.46% among 330,000. Vaccinia virus Venus reporter expression, fluorescence. Potency, µM (doses to about 36.5 µM), inactives show at the highest dose activity change, negative = inhibition, usual class: inhibitors. AID 720580; calls by dose curve; tested in A549 cells; note: nearly all actives have a fitted effect of over 30% in size
Marburg entry inh: Marburg virus entry inhibition | Marburg virus pseudotyped entry inhibition, cell reporter | hit rate 1.8% among 300,000 | Potency, µM (titrated, usually from 37.8 µM), for inactives: top-dose activity change, negative = inhibition, usual class: inhibitors; calls by dose curve; tested in HEK293 cells
VACV mCherry inh: inhibitors of vaccinia virus infection (mCherry reporter signal) | Vaccinia virus mCherry reporter infection, fluorescence | Potency, µM (doses to about 36.5 µM), for inactives: at the top dose activity change, negative = inhibition, usual class: inhibitors | hit rate 0.63% among 310,000; calls by dose curve; tested in A549 cells; note: nearly all actives have a fitted effect of over 35% in size
LASV entry inh: Lassa virus entry inhibition. Lassa virus pseudotype entry inhibition, cell reporter. Potency, µM (series often up to 37.9 µM), for inactives: at the top dose activity change, negative = inhibition, usual class: inhibitors. hit rate 1.2% among 300,000; calls by dose curve; tested in HEK293 cells; note: nearly all actives have a fitted effect of over 50% in size
HCV inh: inhibitors of hepatitis C virus infection. hit rate 3.4% among 340,000. AID 651820. Huh7.5.1 HCVcc-Cre infection, luciferase reporter, 44 h. Potency, µM (doses to about 41.8 µM), for the others: top-dose activity change, negative = inhibition, actives largely listed as inhibitors; active = well fitted inhibition curve with a large enough effect; inconclusive = small, poorly fitted or top-dose-only effect, or another doubt; inactive = no such curve, though single readings can be large or run the other way
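A cell-based infection assay in which seeded cells (1,000 per well) receive test compound after 4 h, are inoculated with HCVcc-Cre at approximately 0.5 moi, and are incubated 44 h before luminescence detection.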
Active calls of the source: *; i = inactive; ? = inconclusive; / = no result shown; [ ] = another dose, or the depositor's remark. % is set by controls: 0 for no effect and ±100 for the full control effect; potency is the fitted concentration of half-maximal effect.

SMILES | VACV Venus inh | Marburg entry inh | VACV mCherry inh | LASV entry inh | HCV inh
CSc1ccc(/C=N/NC(=O)c2sccc2C)cc1 | -19.2% | 10µM* | -2.0% | ? | -1.9%
Cc1c(C(=O)NCCNc2ncc(C(F)(F)F)cc2Cl)cccc1[N+](=O)[O-] | -12.5% | -29.1% | -0.5% | ? | 11.2µM*
COc1ccc(C2C(C#N)=C(N)N(c3ccccc3C#N)C3=C2C(=O)CCC3)cc1CN1CCCC1 (stereo not drawn) | -2.8% | 5.8µM* | -7.6% | 0.9% | 1.3%
CCC1CCCCN1CCCNC(=O)c1ccc2c(=O)n(CCOC)c(=O)[nH]c2c1 (stereo not drawn) | -6.5% | 19.4%[46.1 µM] | i | 15.4%[46.1 µM] | -1.2%
Cc1ccc2[nH]cc(CCNC(=O)c3ccco3)c2c1 | -3.5% | -10.3%[46.1 µM] | -27.5% | 2.5%[46.1 µM] | 5.4%
COc1cc(COCC(O)CN2C(C)CCCC2C)cc(OC)c1OC (stereo not drawn) | / | / | / | / | 3.5%
Cc1ccc(Cl)cc1N1CCN(CC(=O)Nc2ccc(CN3CCCCC3)cc2)CC1 | -16.3% | ? | -12.4%[1.46 µM] | ? | 8.91µM*
O=S(=O)(c1ccc(Cl)c(Cl)c1)c1snnc1-c1ccccc1 | ? | 5.01µM* | / | 7.08µM* | ?
COc1cc(/C=C2/CC/C(=C/c3ccc(O)c(OC)c3)C2=O)ccc1O | 169.6% | / | -15.0% | / | 12.6µM*
C[C@H]1CC[C@H]2C(=O)N(Cc3ccccc3)C[C@@H](O)CN2[C@H]1c1ccc(Br)cc1 | / | -33.0%[14.2 µM] | / | / | /
COc1cc(NC(=O)c2ccco2)ccc1NC(=O)c1ccccc1Cl | -27.6% | ? | / | 12.6µM* | ?
O=C(Nc1ccc(N2CCN(C(=O)c3ccccc3)CC2)cc1)c1ccc(Br)o1 | -29.3% | ? | / | -27.5% | ?
CCOC(=O)c1[nH]c(C)c(C(=O)Nc2cc(Cl)ccc2C)c1C | / | ? | / | ? | 1.26µM*
c1ccc(CC[n+]2ccncc2)cc1 | -12.5% | / | i | / | /
CCOC(=O)c1[nH]c2ccc(Br)cc2c1NC(=O)CCN1CCN(C(=O)OCC)CC1 | -6.6% | -4.2% | -12.3% | -0.7% | -24.2%
O=C1NC(c2cccc3ccccc23)Nc2ccc(Cl)cc21 (stereo not drawn) | 11.2µM* | ? | ? | ? | -24.3%
CC(C)(C)c1nc(N2CCN(C(=O)c3ccco3)CC2)c2nnn(Cc3ccccc3)c2n1 | / | ? | / | 25.9µM* | ?
Nc1c(C(=O)c2ccc(Cl)cc2)sc2nsc(SCCN3CCOCC3)c12 | -6.0%[7.34 µM] | 1.2%[46.1 µM] | -0.1%[7.34 µM] | 2.1% | ?
Cn1c(-c2ccccc2)cccc1=O | / | 10.2% | / | -0.6% | 8.1%
NS(=O)(=O)c1ccc(N=Nc2c(-c3ccccc3)[nH]n(-c3nc(-c4ccccc4)cs3)c2=O)cc1 | -17.9% | 22.4µM* | i | ? | 6.31µM*
COC(=O)[C@H](C)NS(=O)(=O)C1CC1 | -13.8% | / | i | / | /
COc1ccc(NC(C)=[N+](C)CCNS(=O)(=O)c2ccc(Cl)cc2)cc1Cl | / | / | / | / | -15.6%
CC(=O)c1c(C)[nH]c(C(=O)COc2ccc3ccc(=O)oc3c2)c1C | -23.8% | ? | -24.7% | 2.2%[46.1 µM] | 8.91µM*
Cc1ccc(-n2nc(C)c(NC(=O)CCl)c2C)cc1C | ? | ? | ? | 11.2µM* | 3.55µM*
O=C1[C@@H]2[C@H]3[C@H](O)[C@H](O)CC(=NOC[C@@H](O)COCc4ccco4)[C@@H]3CC[C@H]2C(=O)N1C[C@@H]1CCCO1 | / | -0.9%[14.2 µM] | / | / | /
SMILES | VACV Venus inh | Marburg entry inh | VACV mCherry inh | LASV entry inh | HCV inh
Cc1ccnc2ccc(I)cc12 | -8.5% | / | -20.1% | / | /
COc1cc(CN2CCCC(n3cc(C(=O)N4CCCCC4)nn3)C2)cc2c1OCO2 (stereo not drawn) | -3.6% | / | -0.3% | / | /
CC1(C)Oc2ccc3ccc(=O)oc3c2/C(=C/Nc2ccccc2)C1=O | 7.5% | -18.3% | -0.5% | -27.4% | 10µM*
Cc1ccc(-c2cc(C(=O)N/N=C/c3ccc([N+](=O)[O-])o3)c3ccccc3n2)o1 | ? | ? | ? | ? | 11.2µM*
COC(=O)[C@@H]1CCCN1Cc1ccc2c(c1)CN(Cc1ccc(OC)c(C)c1)CCO2 | 8.8% | / | -7.3% | / | /
Cc1ccc2c(c1)c1c3n2CCN(C(=O)CCl)C3CCC1 (stereo not drawn) | -14.3% | ? | ? | ? | 22.4µM*
C/C(=N\NC(=S)NCCc1ccccc1)c1ccc(C)cc1 | -12.5% | 16.4µM* | -12.8% | ? | -7.6%
Cc1cc(C)cc(Oc2coc3c(CN4CCN(C)CC4)c(O)ccc3c2=O)c1 | 2.0% | / | -13.0% | 8.7%[46.1 µM] | /

Screens from PubChem.
